Measured values reported in PubChem BioAssay.
Active and inactive are the calls of the source.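 Rule for the calls, unless noted: active = fluorescence slope after compound addition differing from the mean of all screened samples at 99.7% confidence, in either direction; inactive = the rest.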

Tests used:
[1] = inhibitors of TNFa-induced NFkB p65 translocation, primary screen, imaging, HUVEC, MLSMR starter and 10KST1 sets (AID 438;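 active = inhibition above 20% together with a positive visual image hit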;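 note: compound added about 3h40 before a 20 min TNFalpha stimulation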;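 for inhibition: signal is the nuclear over cytoplasmic p65 intensity ratio per well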); conditions: HUVEC TNFa-induced p65 nuclear translocation; cell count: measured here: nuclei count (cytotoxicity indicator), at 2.08 µM; inhibition: at 2 µM, stronger effect = higher value, 0% TNFa-plus-vehicle, 100% no-TNFa wells
[2] = inhibitors of mutant huntingtin aggregation, primary screen, imaging, exon1htt(103Q)mCFP cells, high-content imaging (AID 483;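 active = visual image review flags a hit and inhibition of aggregation exceeds 20%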;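 note: compound exposure lasted 3 days before fixation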;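 for nuclei count: percent of the per-plate median nuclei count of sample wells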); conditions: exon1htt(103Q)mCFP cell line, aggregate imaging, at 2 µM; inhibition of aggregation: stronger effect = higher value; nuclei count: measured here: cell count, toxicity
[3] = inhibitors of E-selectin induction by TNFa, primary screen, imaging, HUVEC, immunofluorescence, MLSMR starter and 10KST1 sets (AID 487;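 active = visually confirmed hit in the image check and inhibition above 20%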;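 for inhibition: signal is fraction of cell area covered by stained E-selectin grains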;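 for nuclei count: 100% = median nuclei count of all wells on the same plate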); conditions: HUVEC TNFalpha-induced E-selectin immunofluorescence imaging, at 2 µM; inhibition: stronger effect = higher value; nuclei count: measured here: cell number, toxicity
[4] = target: Voltage-gated potassium channel subunit beta-2 (Rattus norvegicus) (UniProt P62483); assay: KvBeta enzyme negative modulators, primary screen, biochemical, NADPH fluorescence (AID 622;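 active = fluorescence slope higher than the sample average by over 3 SD, cut at about -0.22 in these data, passing the limit was not always enough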;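 note: slope of raw intensity against log time taken from 70 to 1610 s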); conditions: recombinant KvBeta, 4-cyanobenzaldehyde reduction, at 10 µM, stronger effect = higher value
[5] = target: Voltage-gated potassium channel subunit beta-2 (Rattus norvegicus) (UniProt P62483); assay: KvBeta positive modulators, primary screen, biochemical, NADPH fluorescence (AID 623;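 active = NADPH fluorescence slope more negative than the mean of all samples by about 3 SD, 99.7% confidence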;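 note: fluorescence intensity change per second fitted from 20 to 320 s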); conditions: Recombinant KvBeta, NADPH fluorescence decrease slope, 10 min; at 10 µM; stronger effect = lower value
[6] = target: Alpha-2C adrenergic receptor (Homo sapiens) (UniProt P18825); assay: modulators of alpha2C/GIRK thallium flux, primary screen, cell-based, HEK293 alpha2C/GIRK1/2 (AID 624); conditions: thallium flux BTC fluorescence, at 10 µM, actives lie on both sides;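 note: slope of fluorescence ratio to pre-addition baseline per second over 15 to 24 s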
[7] = inhibitors of Sendai virus-induced IRF3 signaling, primary screen, TLR/RLR signaling modifier project, cell-based, Sendai virus stimulus, luciferase, 10K MLSCN set (AID 602276;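 active = inhibition at or above 50% at 10 µM; inactive = inhibition below 50%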;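 note: firefly luciferase from ISG56 promoter only with Renilla not read in this screen; 0% = Sendai virus plus DMSO and 100% = medium plus DMSO without virus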); conditions: HEK293 RL24 IRF3 luciferase reporter, at 10 µM, stronger effect = higher value
[8] = inhibitors of poly I:C-induced TLR3 signaling, primary screen, cell-based, poly I:C stimulus, luciferase, 10K MLSCN set (AID 602277;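 active = inhibition of the reporter signal at or above 50%; inactive = inhibition below 50%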); conditions: HEK293-TLR3 RL24 IRF3 luciferase reporter, at 10 µM, stronger effect = higher value

Chain of Alpha-2C adrenergic receptor (Homo sapiens) (P18825 whole entry, looked up): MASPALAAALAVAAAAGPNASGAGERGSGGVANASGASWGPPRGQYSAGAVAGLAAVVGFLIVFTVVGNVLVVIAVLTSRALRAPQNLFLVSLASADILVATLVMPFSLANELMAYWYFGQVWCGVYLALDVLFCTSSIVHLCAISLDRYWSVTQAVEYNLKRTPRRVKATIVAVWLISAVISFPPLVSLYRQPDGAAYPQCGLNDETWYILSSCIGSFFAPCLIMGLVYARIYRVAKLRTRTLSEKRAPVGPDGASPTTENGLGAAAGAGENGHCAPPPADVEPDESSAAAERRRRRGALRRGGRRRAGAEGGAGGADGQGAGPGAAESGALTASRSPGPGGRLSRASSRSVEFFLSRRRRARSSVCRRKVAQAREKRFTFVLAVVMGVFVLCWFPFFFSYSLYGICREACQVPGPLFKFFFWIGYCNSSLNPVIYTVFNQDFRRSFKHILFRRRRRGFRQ
Chain of Voltage-gated potassium channel subunit beta-2 (Rattus norvegicus) (P62483 whole entry, looked up): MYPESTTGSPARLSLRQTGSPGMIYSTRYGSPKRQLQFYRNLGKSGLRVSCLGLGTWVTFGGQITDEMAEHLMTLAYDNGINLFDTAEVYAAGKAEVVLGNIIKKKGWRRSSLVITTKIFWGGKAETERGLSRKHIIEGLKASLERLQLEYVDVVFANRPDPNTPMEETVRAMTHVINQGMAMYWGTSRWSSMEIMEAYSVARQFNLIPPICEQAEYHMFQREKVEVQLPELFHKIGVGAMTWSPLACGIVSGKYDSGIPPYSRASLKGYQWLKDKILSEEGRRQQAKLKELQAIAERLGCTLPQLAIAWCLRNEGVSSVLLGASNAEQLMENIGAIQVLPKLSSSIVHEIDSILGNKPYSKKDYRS

| Compound | cell count [1] | inhibition [1] | inhibition of aggregation [2] | nuclei count [2] | inhibition [3] | nuclei count [3] | fluorescence slope [4] | NADPH fluorescence slope [5] | slope [6] | inhibition [7] | inhibition [8] |
| --- | --- | --- | --- | --- | --- | --- | --- | --- | --- | --- | --- |
| O=C(NCc1ccc2c(c1)OCO2)C1CCC(CNc2c(N3CCCCC3)c(=O)c2=O)CC1 (centres undefined) | 579 | 6.8% (inactive) | 2.3% (inactive) | 109% | 11.9% (inactive) | 104% | -0.595 (inactive) | -4.4e-05 (inactive) | 0.00656 (inactive) | 7.38% (inactive) | 24.7% (inactive) |
| CCn1c(C(Cc2ccccc2)NC(=O)COC)nc2ccccc21 (centres undefined) | 471 | 13.9% (inactive) | 5.5% (inactive) | 124% | 14.1% (inactive) | 110% | -0.536 (inactive) | -6.3e-05 (inactive) | 0.00652 (inactive) | 11% (inactive) | 31.9% (inactive) |
| CN(C)CCNc1oc(-c2ccccc2F)nc1C#N | 648 | 7.1% (inactive) | -11.1% (inactive) | 110% | -40% (inactive) | 116% | -0.062 (active) | 9.2e-06 (inactive) | 0.00579 (inactive) | 0.672% (inactive) | 34.3% (inactive) |
| Cc1sc2nc(SCC(=O)N3CCN(CCO)CC3)n(-c3ccccc3)c(=O)c2c1C | 397 | 7% (inactive) | -7.3% (inactive) | 111% | -55% (inactive) | 121% | -0.456 (inactive) | -4.5e-05 (inactive) | 0.00574 (inactive) | 16.8% (inactive) | 31% (inactive) |
| Cc1cc(S(=O)(=O)N2CCN(c3ccccc3C)CC2)ccc1F | 651 | -8.1% (inactive) | -13.5% (inactive) | 103% | -131% (inactive) | 125% | -0.462 (inactive) | 1.6e-05 (inactive) | 0.00665 (inactive) | 14.2% (inactive) | 28.2% (inactive) |
| O=C(O)C1CCCN1c1ncnc2c1oc1ccccc12 (centres undefined) | 626 | -4.4% (inactive) | 11.5% (inactive) | 101% | 22.9% (inactive) | 96.9% | -0.503 (inactive) | -1.8e-05 (inactive) | 0.00455 (inactive) | 5.71% (inactive) | 5.35% (inactive) |
| CC1CCN(c2oc(-c3cccc4ccccc34)nc2C#N)CC1 | 610 | -8.2% (inactive) | 1.2% (inactive) | 102% | -112% (inactive) | 101% | -0.0453 (active) | -6.6e-07 (inactive) | 0.00364 (inactive) | -40.5% (inactive) | -95.3% (inactive) |
| O=C(Cn1cnc2c(cnn2-c2ccc(F)cc2)c1=O)N1CCN(c2ccccc2)CC1 | 341 | -6% (inactive) | -0.4% (inactive) | 90.7% | -79.8% (inactive) | 108% | -0.506 (inactive) | -2.6e-06 (inactive) | 0.00638 (inactive) | 4.22% (inactive) | 8.47% (inactive) |
| COc1cccc(NC(=O)CSc2nnc(Cc3cccn3C)n2-c2ccc(F)cc2)c1 | 567 | -3.3% (inactive) | 38.3% (inactive) | 85.3% | 26.6% (inactive) | 110% | -0.594 (inactive) | -2.4e-05 (inactive) | 0.00609 (inactive) | -1.59% (inactive) | 15.6% (inactive) |
| Cc1ccc2cc(C(c3nnnn3CC3CCCO3)N3CCc4ccccc4C3)c(=O)[nH]c2c1 (centres undefined) | 691 | -6.9% (inactive) | 0.5% (inactive) | 78.6% | -102% (inactive) | 120% | -0.523 (inactive) | -3.7e-05 (inactive) | 0.00473 (inactive) | 14% (inactive) | 29.9% (inactive) |
| Cc1ccc2nc(NC(=O)Cn3cc4c(n3)CCCCC4)sc2c1 | 899 | 0.5% (inactive) | 4% (inactive) | 100% | -44.1% (inactive) | 123% | -0.581 (inactive) | -1.2e-05 (inactive) | 0.00613 (inactive) | -7.98% (inactive) | -11.8% (inactive) |
| CCC(=O)N1C(=O)CCN(C(C)=O)c2ccccc21 | 454 | 11.3% (inactive) | -2.5% (inactive) | 109% | -39.7% (inactive) | 130% | -0.381 (inactive) | 2.5e-05 (inactive) | 0.0091 (inactive) | 13.1% (inactive) | 20.6% (inactive) |
| Cc1nc2ccccc2n1CCC(=O)Nc1cccc(F)c1 | 606 | -4.8% (inactive) | 0.2% (inactive) | 100% | -23.9% (inactive) | 110% | -0.303 (inactive) | 9.1e-07 (inactive) | 0.00551 (inactive) | 16.2% (inactive) | 4.83% (inactive) |
| COC(=O)C1=C(C)Nc2ncnn2C1c1ccc(C)o1 (centres undefined) | 620 | 4.7% (inactive) | -58.3% (inactive) | 95.5% | 9.8% (inactive) | 108% | -0.581 (inactive) | -8.1e-06 (inactive) | 0.0055 (inactive) | -15.9% (inactive) | -6.27% (inactive) |
| O=C(Cn1c(NCCO)nc2ccccc21)c1ccccc1 | 513 | 4.9% (inactive) | 18.2% (inactive) | 106% | -58.5% (inactive) | 115% | -0.58 (inactive) | -1.8e-05 (inactive) | 0.00599 (inactive) | 9.81% (inactive) | 29.4% (inactive) |
| CCCCSc1nc(CCC)cc(=O)[nH]1 | 383 | -0.3% (inactive) | -4% (inactive) | 98.2% | 3.8% (inactive) | 116% | -0.34 (inactive) | 5.5e-06 (inactive) | 0.00636 (inactive) | 5.02% (inactive) | 2.79% (inactive) |
| COc1ccc(C2C(C(C)=O)=C(C)N=c3s/c(=C/c4ccc5c(c4)OCO5)c(=O)n32)cc1 (centres undefined) | 437 | -7.3% (inactive) | -44.9% (inactive) | 116% | -0.5% (inactive) | 116% | -0.528 (inactive) | -5.5e-05 (inactive) | 0.00398 (inactive) | 10.2% (inactive) | 23.9% (inactive) |
| COc1ccc2c(=O)c3c(=O)n(Cc4ccco4)c(-c4cc(OC)c(OC)c(OC)c4)nc3oc2c1 | 483 | -9.2% (inactive) | -28.3% (inactive) | 96.6% | -11.9% (inactive) | 121% | -0.525 (inactive) | 5.6e-06 (inactive) | 0.00457 (inactive) | 3.4% (inactive) | -1.04% (inactive) |
| Fc1ccc(-c2nnc3ccc(N4CCCC4)nn23)cc1 | 662 | 0.5% (inactive) | -1% (inactive) | 97.7% | -61.6% (inactive) | 120% | -0.56 (inactive) | 2e-05 (inactive) | 0.00653 (inactive) | 3.21% (inactive) | -61.2% (inactive) |
